Experiment [1] in a line: NCI Yeast Anticancer Drug Screen. Data for the rad50 strain (AID 155).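 Also: 0% = growth of vehicle-only cultures of the same strain.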 Conditions: S. cerevisiae rad50 strain growth inhibition, stronger effect = higher value. The essentials:
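Compounds were tested on a yeast strain with an engineered DNA damage repair alteration; the reported value is growth inhibition normalised to vehicle treatment.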

Experiment [2] in a line: NCI Yeast Anticancer Drug Screen. Data for the mec2-1 strain (AID 157). Conditions: S. cerevisiae mec2-1 strain, stronger effect = higher value. The essentials: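 Cells of the genetically defined mec2-1 yeast strain are incubated with test compound. Inhibition of growth is calculated against vehicle-treated controls.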
Experiment [3] is described as follows: NCI Yeast Anticancer Drug Screen. Data for the sgs1 mgt1 strain (AID 161).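 Also: 0% = growth of cultures given vehicle only.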 Conditions: S. cerevisiae sgs1 mgt1 strain, stronger effect = higher value. The essentials: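 Mutant yeast exposed to compound; growth scored against vehicle-only wells.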
The nature of experiment [4]: NCI Yeast Anticancer Drug Screen. Data for the cln2 rad14 strain (AID 165).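 Also: 0% = growth equal to vehicle treated cultures.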 The note with it: S. cerevisiae cln2 rad14 strain, stronger effect = higher value. In outline: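 The screen exposed genetically defined yeast (cln2 rad14) to test compounds and scored growth inhibition relative to vehicle-treated controls.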
Experiment [5] is described as follows: NCI Yeast Anticancer Drug Screen. Data for the bub3 strain (AID 167). Conditions: S. cerevisiae bub3 mutant strain, stronger effect = higher value. The essentials: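 Growth of a checkpoint-deficient yeast mutant is measured after compound exposure. Values represent inhibition relative to vehicle.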
The nature of experiment [6]: NCI Yeast Anticancer Drug Screen. Data for the mlh1 rad18 strain (AID 175). The note with it: S. cerevisiae mlh1 rad18 strain growth inhibition, stronger effect = higher value. In outline: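 Compound-treated yeast growth, normalised to vehicle controls. Strain bears defined DNA repair mutations.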
The mark [7] stands for this setting: at 5.0 µM (retest, dose inferred, filed as 0.5).
The mark [8] stands for this setting: at 50.0 µM (retest, dose inferred, filed as 5.0).

The structures appear in SMILES notation. “And” between values parts separate entries of the source, which are not always exact repeats. Identical values can stand only once. This is part of a sample that, as a whole, favours compounds with a hit. Of some 79,000 tested, about 15% had one in any assay. Values without a mark were called inactive. The source made the active and inactive calls. Rule as the data show it: active = growth inhibition above about 70%; inactive = the rest.

This note sets out measurements from PubChem BioAssay (NCI).

Take `S=P(S)(Oc1ccccc1)Oc1ccccc1`: the growth inhibition is -10% in experiment [1] (setting [7]); 25% in experiment [1] (setting [8]); 56% in experiment [1] (at 50.0 µM); -18% in experiment [2] (setting [7]); 18% in experiment [2] (setting [8]); 77.7% (active) in experiment [2] (at 50.0 µM). Besides, the growth inhibition was 1% in experiment [3] (setting [7]); 17% in experiment [3] (setting [8]); 40.4% in experiment [3] (at 50.0 µM); -11% in experiment [4] (setting [7]); 20% in experiment [4] (setting [8]); 92.9% (active) in experiment [4] (at 50.0 µM). Also, the growth inhibition in experiment [5] (setting [7]) was -4%; in experiment [5] (setting [8]), 38%; in experiment [5] (at 50.0 µM), 75.2% (active); in experiment [6] (setting [7]) it was -12%; in experiment [6] (setting [8]), 10%; in experiment [6] (at 50.0 µM), 90.2% (active).

Consider `Cc1cc[n+](C2=C(Nc3ccc(Cl)cc3Cl)C(=O)c3ccccc3C2=O)cc1`, for which the growth inhibition in experiment [1] (setting [7]) is 41%; in experiment [1] (setting [8]), 90% (active); in experiment [1] (at 50.0 µM) it was 92.3% (active); in experiment [2] (setting [7]) it was -1%; in experiment [2] (setting [8]) it was 58%; in experiment [2] (at 50.0 µM), 61.5%. For the same molecule, the growth inhibition in experiment [3] (setting [7]) is 1%; in experiment [3] (setting [8]) it was 59%; in experiment [3] (at 50.0 µM), 66.4%; in experiment [4] (setting [7]), 4%; in experiment [4] (setting [8]), 39%; in experiment [4] (at 50.0 µM) it was 40.2%. Moreover, the growth inhibition in experiment [5] (setting [7]) is 5%; in experiment [5] (setting [8]), 78% (active); in experiment [5] (at 50.0 µM), 61.1%; in experiment [6] (setting [7]) it was 4%; in experiment [6] (setting [8]), 58%; in experiment [6] (at 50.0 µM) it was 81% (active).

Consider `NCCBr`, for which the growth inhibition in experiment [1] (setting [7]) was 0%; in experiment [1] (setting [8]), -26%; in experiment [1] (at 50.0 µM), -8.5% and -19.5%; in experiment [2] (setting [7]), -1%; in experiment [2] (setting [8]), 1%; in experiment [2] (at 50.0 µM) it was -7.65% and -21.2%. Besides, the growth inhibition in experiment [3] (setting [7]) is -3%; in experiment [3] (setting [8]) it was -4%; in experiment [3] (at 50.0 µM), 6.55% and -5.6%; in experiment [4] (setting [7]) it was 3%; in experiment [4] (setting [8]), -3%; in experiment [4] (at 50.0 µM), -23.7% and -8.9%. The growth inhibition was -25% in experiment [5] (setting [7]); -6% in experiment [5] (setting [8]); -0.55% and 1.2% in experiment [5] (at 50.0 µM); 4% in experiment [6] (setting [7]); -2% in experiment [6] (setting [8]); 2.25% and -0.05% in experiment [6] (at 50.0 µM).

In the case of `CC(C)(c1ccccc1)c1ccc(O)cc1`, the growth inhibition in experiment [1] (setting [7]) was -5%; in experiment [1] (setting [8]), 58%; in experiment [1] (at 50.0 µM), 98% (active); in experiment [2] (setting [7]), -38%; in experiment [2] (setting [8]), 88% (active); in experiment [2] (at 50.0 µM), 99% (active). Further, the growth inhibition in experiment [3] (setting [7]) was -7%; in experiment [3] (setting [8]) it was 46%; in experiment [3] (at 50.0 µM), 99.7% (active); in experiment [4] (setting [7]), -9%; in experiment [4] (setting [8]), 71% (active); in experiment [4] (at 50.0 µM), 98.8% (active). Also, the growth inhibition in experiment [5] (setting [7]) is -23%; in experiment [5] (setting [8]), 97% (active); in experiment [5] (at 50.0 µM), 99.5% (active); in experiment [6] (setting [7]), -8%; in experiment [6] (setting [8]), 97% (active); in experiment [6] (at 50.0 µM), 99.5% (active).

Regarding `CCC(=O)C(CCN1CCC2(CCCc3ccccc32)CC1)(c1ccccc1)c1ccccc1`, the growth inhibition in experiment [1] (setting [7]) was -2%; in experiment [1] (setting [8]) it was 89% (active); in experiment [1] (at 50.0 µM) it was 98.4% (active); in experiment [2] (setting [7]) it was -5%; in experiment [2] (setting [8]), 93% (active); in experiment [2] (at 50.0 µM), 94.2% (active). Besides, the growth inhibition is 3% in experiment [3] (setting [7]); 93% (active) in experiment [3] (setting [8]); 97.8% (active) in experiment [3] (at 50.0 µM); -11% in experiment [4] (setting [7]); 87% (active) in experiment [4] (setting [8]); 87.2% (active) in experiment [4] (at 50.0 µM). Besides, the growth inhibition in experiment [5] (setting [7]) was -2%; in experiment [5] (setting [8]), 91% (active); in experiment [5] (at 50.0 µM), 94.2% (active); in experiment [6] (setting [7]), 3%; in experiment [6] (setting [8]) it was 92% (active); in experiment [6] (at 50.0 µM), 97.3% (active).

With `N#CN(Cc1ccccc1)C(c1ccccc1)(c1ccccc1)c1ccccc1.[Cl][Sn]([c]1ccccc1)([c]1ccccc1)[c]1ccccc1`, the growth inhibition in experiment [1] (setting [7]) is 99% (active); in experiment [1] (setting [8]), 91% (active); in experiment [1] (at 50.0 µM), 97.3% (active); in experiment [2] (setting [7]), 100% (active); in experiment [2] (setting [8]) it was 94% (active); in experiment [2] (at 50.0 µM) it was 98.3% (active). For the same molecule, the growth inhibition in experiment [3] (setting [7]) was 100% (active); in experiment [3] (setting [8]) it was 91% (active); in experiment [3] (at 50.0 µM), 98% (active); in experiment [4] (setting [7]) it was 99% (active); in experiment [4] (setting [8]) it was 85% (active); in experiment [4] (at 50.0 µM), 97.5% (active). Further, the growth inhibition in experiment [5] (setting [7]) is 99% (active); in experiment [5] (setting [8]) it was 87% (active); in experiment [5] (at 50.0 µM) it was 98.1% (active); in experiment [6] (setting [7]), 99% (active); in experiment [6] (setting [8]), 88% (active); in experiment [6] (at 50.0 µM), 98% (active).

Take `CC(C)(C)OC(=O)NC(CSC(c1ccccc1)(c1ccccc1)c1cccs1)C(=O)O` (stereo not given): the growth inhibition was 7% in experiment [1] (setting [7]); 97% (active) in experiment [1] (setting [8]); 95.7% (active) in experiment [1] (at 50.0 µM); 17% in experiment [2] (setting [7]); 99% (active) in experiment [2] (setting [8]); 69.2% in experiment [2] (at 50.0 µM). Moreover, the growth inhibition in experiment [3] (setting [7]) was 7%; in experiment [3] (setting [8]), 99% (active); in experiment [3] (at 50.0 µM), 96.5% (active); in experiment [4] (setting [7]), 23%; in experiment [4] (setting [8]), 99% (active); in experiment [4] (at 50.0 µM), 78.8% (active). Moreover, the growth inhibition in experiment [5] (setting [7]) is 9%; in experiment [5] (setting [8]), 99% (active); in experiment [5] (at 50.0 µM) it was 14.2%; in experiment [6] (setting [7]), 12%; in experiment [6] (setting [8]) it was 99% (active); in experiment [6] (at 50.0 µM), 83.2% (active).

Consider `CSc1ccc2c(c1)c(CCN)c(C)n2Cc1ccccc1Cl`, for which the growth inhibition was 3% in experiment [1] (setting [7]); 100% (active) in experiment [1] (setting [8]); 99.5% (active) in experiment [1] (at 50.0 µM); 0% in experiment [2] (setting [7]); 100% (active) in experiment [2] (setting [8]); 99.5% (active) in experiment [2] (at 50.0 µM). For the same molecule, the growth inhibition in experiment [3] (setting [7]) was 12%; in experiment [3] (setting [8]), 99% (active); in experiment [3] (at 50.0 µM) it was 99.3% (active); in experiment [4] (setting [7]) it was -31%; in experiment [4] (setting [8]), 98% (active); in experiment [4] (at 50.0 µM) it was 98.5% (active). The growth inhibition in experiment [5] (setting [7]) is -7%; in experiment [5] (setting [8]) it was 99% (active); in experiment [5] (at 50.0 µM) it was 99.5% (active); in experiment [6] (setting [7]) it was 13%; in experiment [6] (setting [8]), 99% (active); in experiment [6] (at 50.0 µM), 99.4% (active).

Take `CN(C)CC1CC2C3CC=C4CC(O)CCC4(C)C3CCC2(C)C1=O` (stereo not given): the growth inhibition in experiment [1] (setting [7]) was -9%; in experiment [1] (setting [8]), 78% (active); in experiment [1] (at 50.0 µM), 88% (active); in experiment [2] (setting [7]) it was -1%; in experiment [2] (setting [8]) it was 85% (active); in experiment [2] (at 50.0 µM), 37.4%. Moreover, the growth inhibition in experiment [3] (setting [7]) is -5%; in experiment [3] (setting [8]) it was 86% (active); in experiment [3] (at 50.0 µM) it was 92.2% (active); in experiment [4] (setting [7]), 4%; in experiment [4] (setting [8]) it was 64%; in experiment [4] (at 50.0 µM), 29.1%. Also, the growth inhibition is -23% in experiment [5] (setting [7]); 90% (active) in experiment [5] (setting [8]); 79% (active) in experiment [5] (at 50.0 µM); -12% in experiment [6] (setting [7]); 91% (active) in experiment [6] (setting [8]); 92.5% (active) in experiment [6] (at 50.0 µM).

In the case of `CCOP(=O)(OCC)/C(C#N)=C/c1cccc(C)c1`, the growth inhibition was 4% in experiment [1] (setting [7]); 53% in experiment [1] (setting [8]); 71.4% (active) in experiment [1] (at 50.0 µM); -14% in experiment [2] (setting [7]); 28% in experiment [2] (setting [8]); 58.3% in experiment [2] (at 50.0 µM). For the same molecule, the growth inhibition in experiment [3] (setting [7]) was -18%; in experiment [3] (setting [8]), 42%; in experiment [3] (at 50.0 µM), 65.8%; in experiment [4] (setting [7]) it was -17%; in experiment [4] (setting [8]), 9%; in experiment [4] (at 50.0 µM), 35%. Also, the growth inhibition in experiment [5] (setting [7]) was -8%; in experiment [5] (setting [8]), 52%; in experiment [5] (at 50.0 µM), 52.1%; in experiment [6] (setting [7]) it was -37%; in experiment [6] (setting [8]), 56%; in experiment [6] (at 50.0 µM) it was 66.3%.
